Results filed as inconclusive are left out. Calls of active or inactive are those of the source. Unless noted, the call rests on the fitted dose curve; in most records, active means well fitted curve in the direction sought with a large enough effect in the repeat runs; inconclusive means weak or mixed curves; inactive means no such curve, though single readings can be large; an effect the other way counts as inactive or inconclusive.
How the values were obtained:
[1] = qHTS assay to identify small molecule antagonists of the estrogen receptor alpha (ER-alpha) signaling pathway using the BG1 cell line in the presence of 0.1 nM 17-beta-estradiol - cell viability counter screen (AID 1259241); further: nearly all actives have a fitted effect of over 40% in size
Summary of the method: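 CellTiter-Fluor read (30 min, 37C) on ER-alpha/ERE-luc VM7Luc4E2 cells; 22 hr compound treatment; agonist 0.1 nM E2 final; same-well multiplex.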

[2] = qHTS assay to identify small molecule antagonists of the androgen receptor (AR) signaling pathway using the MDA cell line in the presence of 0.5 nM R1881 - cell viability counter screen (AID 1259242); further: nearly all actives have a fitted effect of over 45% in size
Summary of the method: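 MDA-kb2 cells (human breast carcinoma, stably carrying MMTV-luciferase reporter) were exposed to compounds with 0.5 nM R1881 (final) for 16 hr at 37C, 0% CO2; viability then read as live-cell protease fluorescence (CellTiter-Fluor, 30 min) in the same wells.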

[3] = molecular target: Androgen receptor (Homo sapiens) (UniProt P10275); experiment: qHTS assay to identify small molecule antagonists of the androgen receptor (AR) signaling pathway using the MDA cell line in the presence of 0.5 nM R1881 (AID 1259243); further: nearly all actives have a fitted effect of over 50% in size
Summary of the method: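 MDA-kb2 human breast carcinoma cells carrying an MMTV-luciferase reporter (AR- and GR-responsive) were plated, rested 5 hr at 37C, dosed with compounds, then stimulated with 0.5 nM R1881 (final) for 16 hr; luminescence was read after ONE-Glo.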

[4] = molecular target: Estrogen receptor (Homo sapiens) (UniProt P03372); experiment: qHTS assay to identify small molecule antagonists of the estrogen receptor alpha (ER-alpha) signaling pathway using the BG1 cell line in the presence of 0.1 nM 17-beta-estradiol (AID 1259244); further: nearly all actives have a fitted effect of over 50% in size
Summary of the method: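 VM7Luc4E2 cells (endogenous full-length ER-alpha, stable 4xERE-luciferase) were grown 5 days in phenol red-free medium with charcoal-stripped FBS, then exposed 22 h at 37C to compounds plus 0.1 nM (final) 17beta-estradiol; ONE-Glo luminescence read-out.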

[5] = qHTS assay to identify small molecule phospholipidosis (PLD) inducers (AID 1259344; active means well fitted curve in the direction sought with a large enough effect; an effect the other way counts as inactive or inconclusive)
Summary of the method: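 HepG2 cells on collagen I, attached 4 h at 37 C, were co-treated with compound and LipidTOX Red dye for 24 h at 37 C, then fixed with paraformaldehyde plus Hoechst 33342 and imaged by high-content microscopy for phospholipid accumulation.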

[6] = qHTS assay to identify small molecule HDAC inhibitors - cell viability counter screen (AID 1259365); further: series mostly up to about 92 µM; nearly all actives have a fitted effect of over 50% in size
Summary of the method: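 To flag cytotoxic hits, 1,500 wild-type HCT-116 cells per well, plated the day before, receive test compounds for 2hr at 37 C before CellTiter-Glo reagent and a luminescence read.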

[7] = qHTS assay to identify small molecule agonists of the sonic hedgehog signaling (Shh) pathway - cell viability counter screen (AID 1259366); further: nearly all actives have a fitted effect of over 50% in size
Summary of the method: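 Fluorescence from CellTiter-Fluor reports live cells in this counter screen. NIH/3T3-derived Gli1-Luc reporter cells receive test compounds for 24hr at 37C; reagent goes in at 23hr.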

[8] = qHTS assay to identify small molecule antagonists of the sonic hedgehog signaling (Shh) pathway - cell viability counter screen (AID 1259367); further: nearly all actives have a fitted effect of over 55% in size
Summary of the method: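 NIH/3T3-derived Gli1-Luc reporter cells (2,000 per well) rested 4 hr at 37 C, then received DMSO compounds plus conditioned medium. After 23 hr of treatment, CellTiter-Fluor was added for 1 hr at 37C and fluorescence read.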

[9] = qHTS assay to identify small molecule agonists of the sonic hedgehog signaling (Shh) pathway (AID 1259368; calls by dose curve; further: series mostly up to about 92 µM; nearly all actives have a fitted effect of over 15% in size)
Summary of the method: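 NIH/3T3-derived 3T3Gli1-Luc cells carrying a stably integrated Gli1 response element–firefly luciferase reporter were plated, left 4 hr at 37 C, then given compounds in DMSO for 24 hr. Luminescence was read 30 min after adding luciferase reagent.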

[10] = qHTS assay to identify small molecule antagonists of the sonic hedgehog signaling (Shh) pathway (AID 1259369; calls by dose curve; further: nearly all actives have a fitted effect of over 45% in size)
Summary of the method: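 NIH/3T3-derived 3T3Gli1-Luc cells with stably integrated Gli1-Luc reporter were preincubated 4hr at 37 C, then given compounds in DMSO plus Shh conditioned medium and incubated 24hr. Firefly luciferase luminescence read after 30min reagent at room temperature.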

[11] = molecular target: Estrogen receptor beta (Homo sapiens) (UniProt Q92731); experiment: qHTS assay to identify small molecule agonists of the estrogen receptor beta (ER-beta) signaling pathway (AID 1259377; active means well fitted activation curve with a large enough effect in the signal ratio in the repeat runs, not every such curve was filed as active; the % refers to the signal ratio)
Summary of the method: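 Screening used GripTite ER-beta-UAS-bla cells held in 2% charcoal-stripped FBS medium. After overnight (16 hr) compound incubation at 37C, beta-lactamase activity was detected with a FRET substrate by fluorescence.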

[12] = molecular target: Estrogen receptor beta (Homo sapiens) (UniProt Q92731); experiment: qHTS assay to identify small molecule antagonists of the estrogen receptor beta (ER-beta) signaling pathway (AID 1259378; active means well fitted inhibition curve with a large enough effect in the signal ratio in the repeat runs, not every such curve was filed as active; the % refers to the signal ratio)
Summary of the method: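 ER-beta-UAS-bla HEK293T (GripTite) cells in 2% charcoal-stripped FBS medium were preincubated 6 hr at 37C, dosed with compound, then stimulated with 1 nM E2 (final) for 16 hr; beta-lactamase reporter read by B/G FRET fluorescence after 2 hr substrate loading.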

[13] = qHTS assay to identify small molecule agonists of the androgen receptor (AR) signaling pathway in the presence of an antagonist - cell viability counter screen (AID 1259379); further: series mostly up to about 92 µM; nearly all actives have a fitted effect of over 25% in size
Summary of the method: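 MDA-kb2 human breast carcinoma cells (stable MMTV-luciferase, AR/GR responsive) were seeded 3,000 cells/well, pre-incubated 5 hr at 37C without CO2, then given 3.0uM nilutamide and compounds at 15 concentrations for 16 hr. Viability was read by CellTiter-Fluor fluorescence.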

[14] = qHTS assay to identify small molecule agonists of the estrogen receptor beta (ER-beta) signaling pathway - cell viability counter screen (AID 1259380); further: nearly all actives have a fitted effect of over 30% in size
Summary of the method: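 ER-beta-UAS-bla HEK293T cells in medium with 2% charcoal-stripped FBS were preincubated 6 hr at 37C, dosed with compound in DMSO for 16 hr, then after the bla read, CellTiter-Glo was added for 30 min at room temperature; luminescence recorded.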

[15] = qHTS assay to identify small molecule antagonists of the estrogen receptor beta (ER-beta) signaling pathway - cell viability counter screen (AID 1259382); further: series mostly up to about 92 µM; nearly all actives have a fitted effect of over 55% in size
Summary of the method: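 ER-beta-UAS-bla HEK293T cells (2,000/well, 2% charcoal-stripped FBS) were pre-incubated 6 hr at 37C, then given compound plus 1nM final 17-beta-estradiol for 16 hr. Viability was read in the same wells by CellTiter-Glo luminescence after 30 min at room temperature.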

[16] = qHTS assay to identify small molecule agonists or antagonists of the thyroid stimulating hormone receptor (TSHR) signaling pathway - wild type cell line counter screen (AID 1259384; calls by dose curve)
Summary of the method: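 Wild-type HEK293 cells were plated 18 h at 37 C/5% CO2, pin-dosed with compound plus Ro20-1724 medium, held 30 min at room temperature, then given cAMP-d2 and anti-cAMP-cryptate; fluorescence was read after 1 h. Fifteen concentrations, triplicate.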

[17] = molecular target: Thyrotropin receptor (Homo sapiens) (UniProt P16473); experiment: qHTS assay to identify small molecule antagonists of the thyroid stimulating hormone receptor (TSHR) signaling pathway (AID 1259385; calls by dose curve; further: nearly all actives have a fitted effect of over 20% in size)
Summary of the method: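 TSHR-HEK293 cells were plated and held 18 h at 37C/5% CO2, then given compound plus Ro20-1724 and stimulated with TSH at 1.5 ng/mL final. After 30 min at room temperature, cAMP was detected with cAMP-d2/anti-cAMP-cryptate (1 h) by fluorescence.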

[18] = qHTS assay to identify small molecule agonists of the estrogen receptor alpha (ER-alpha) signaling pathway in the presence of an antagonist - cell viability counter screen (AID 1259386); further: series mostly up to about 92 µM; nearly all actives have a fitted effect of over 30% in size
Summary of the method: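 VM7Luc4E2 cells (endogenous full-length ER-alpha, 4×ERE-luciferase) were held 5 days in phenol red-free medium with 10% charcoal-stripped FBS, plated, then given 10.0nM ICI-182,780 and compounds at 15 concentrations for 22hr at 37C; viability read by CellTiter-Fluor fluorescence.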

[19] = qHTS assay to identify small molecule HDAC inhibitors (AID 1259364); further: top concentration of the series differs between compounds; nearly all actives have a fitted effect of over 45% in size
Summary of the method: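 Wild-type HCT-116 cells were plated overnight, exposed to compounds for 2 h at 37 °C, then given HDAC-Glo class I/II luminogenic reagent for 30 min at room temperature before luminescence was read.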

[20] = molecular target: Estrogen receptor (Homo sapiens) (UniProt P03372); experiment: qHTS assay to identify small molecule agonists of the estrogen receptor alpha (ER-alpha) signaling pathway in the presence of an antagonist (AID 1259383; calls by dose curve; further: top concentration of the series differs between compounds; nearly all actives have a fitted effect of over 15% in size)
Summary of the method: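 VM7Luc4E2 cells (endogenous full-length ER-alpha, 4×ERE-luciferase) were precultured 5 days in phenol red-free medium with 10% charcoal-stripped FBS, given 10.0nM ICI-182,780 (final), then treated with compounds at 15 concentrations for 22hr at 37C; luminescence read with ONE-Glo.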
On the % scale 0 is the no-effect control and ±100 the full control effect.

Sequence of Androgen receptor (Homo sapiens) (P10275 whole entry, looked up): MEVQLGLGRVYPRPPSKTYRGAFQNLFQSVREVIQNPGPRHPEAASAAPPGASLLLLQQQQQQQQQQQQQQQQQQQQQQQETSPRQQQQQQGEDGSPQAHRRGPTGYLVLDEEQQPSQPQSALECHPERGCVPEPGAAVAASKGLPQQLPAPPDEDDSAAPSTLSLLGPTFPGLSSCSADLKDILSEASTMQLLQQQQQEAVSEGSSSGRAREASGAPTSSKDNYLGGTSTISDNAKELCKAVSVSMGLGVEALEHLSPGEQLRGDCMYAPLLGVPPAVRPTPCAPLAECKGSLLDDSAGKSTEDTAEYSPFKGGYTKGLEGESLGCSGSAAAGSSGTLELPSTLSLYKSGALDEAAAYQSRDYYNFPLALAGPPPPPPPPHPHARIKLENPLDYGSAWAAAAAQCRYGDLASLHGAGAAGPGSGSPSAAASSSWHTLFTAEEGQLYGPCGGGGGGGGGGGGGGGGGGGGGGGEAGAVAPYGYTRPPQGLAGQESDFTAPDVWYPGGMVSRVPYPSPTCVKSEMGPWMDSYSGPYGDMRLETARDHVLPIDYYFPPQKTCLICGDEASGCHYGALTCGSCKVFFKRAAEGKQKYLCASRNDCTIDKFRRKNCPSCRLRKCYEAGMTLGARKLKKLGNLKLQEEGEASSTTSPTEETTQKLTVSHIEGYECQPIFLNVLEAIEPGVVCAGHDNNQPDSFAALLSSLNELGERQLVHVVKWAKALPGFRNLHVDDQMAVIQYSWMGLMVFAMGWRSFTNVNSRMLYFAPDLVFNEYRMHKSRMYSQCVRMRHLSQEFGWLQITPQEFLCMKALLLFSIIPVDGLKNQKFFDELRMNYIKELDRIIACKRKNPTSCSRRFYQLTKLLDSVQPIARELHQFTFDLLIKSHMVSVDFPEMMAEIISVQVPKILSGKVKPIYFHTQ
Sequence of Thyrotropin receptor (Homo sapiens) (P16473 whole entry, looked up): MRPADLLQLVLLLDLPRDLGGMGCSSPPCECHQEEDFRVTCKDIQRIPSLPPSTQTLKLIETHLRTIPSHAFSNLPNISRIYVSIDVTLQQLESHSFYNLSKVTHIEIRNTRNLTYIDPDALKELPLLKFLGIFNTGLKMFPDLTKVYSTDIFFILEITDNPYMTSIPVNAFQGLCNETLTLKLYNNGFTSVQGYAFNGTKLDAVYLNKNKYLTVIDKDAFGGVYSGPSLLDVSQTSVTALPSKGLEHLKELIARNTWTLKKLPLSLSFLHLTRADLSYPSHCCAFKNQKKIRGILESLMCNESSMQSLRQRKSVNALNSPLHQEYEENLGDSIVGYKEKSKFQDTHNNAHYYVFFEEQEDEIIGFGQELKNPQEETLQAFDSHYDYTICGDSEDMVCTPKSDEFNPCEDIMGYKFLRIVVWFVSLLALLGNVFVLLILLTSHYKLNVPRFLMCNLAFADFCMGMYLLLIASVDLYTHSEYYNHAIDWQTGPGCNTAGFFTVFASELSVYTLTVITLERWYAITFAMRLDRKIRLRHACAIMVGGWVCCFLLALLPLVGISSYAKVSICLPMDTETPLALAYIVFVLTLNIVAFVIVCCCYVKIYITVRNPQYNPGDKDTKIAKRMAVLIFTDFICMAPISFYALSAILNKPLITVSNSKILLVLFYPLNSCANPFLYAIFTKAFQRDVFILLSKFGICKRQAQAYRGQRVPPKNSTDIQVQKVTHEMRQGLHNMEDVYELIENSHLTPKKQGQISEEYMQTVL
Sequence of Estrogen receptor (Homo sapiens) (P03372 whole entry, looked up): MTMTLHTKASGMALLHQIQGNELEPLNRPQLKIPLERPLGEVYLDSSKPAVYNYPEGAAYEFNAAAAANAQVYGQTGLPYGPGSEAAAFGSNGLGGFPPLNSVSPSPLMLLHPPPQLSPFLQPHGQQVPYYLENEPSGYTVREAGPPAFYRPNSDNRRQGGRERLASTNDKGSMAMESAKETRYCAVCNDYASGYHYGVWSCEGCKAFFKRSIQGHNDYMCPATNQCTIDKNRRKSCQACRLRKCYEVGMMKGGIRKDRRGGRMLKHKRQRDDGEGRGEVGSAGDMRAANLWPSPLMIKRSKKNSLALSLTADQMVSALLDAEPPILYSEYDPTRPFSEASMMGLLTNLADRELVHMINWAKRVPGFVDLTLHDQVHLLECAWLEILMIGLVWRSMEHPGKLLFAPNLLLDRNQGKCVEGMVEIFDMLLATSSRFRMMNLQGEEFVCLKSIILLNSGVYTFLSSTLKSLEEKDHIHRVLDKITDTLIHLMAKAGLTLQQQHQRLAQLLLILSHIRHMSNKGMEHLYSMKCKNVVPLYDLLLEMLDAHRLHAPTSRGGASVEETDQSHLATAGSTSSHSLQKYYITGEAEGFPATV
Sequence of Estrogen receptor beta (Homo sapiens) (Q92731 whole entry, looked up): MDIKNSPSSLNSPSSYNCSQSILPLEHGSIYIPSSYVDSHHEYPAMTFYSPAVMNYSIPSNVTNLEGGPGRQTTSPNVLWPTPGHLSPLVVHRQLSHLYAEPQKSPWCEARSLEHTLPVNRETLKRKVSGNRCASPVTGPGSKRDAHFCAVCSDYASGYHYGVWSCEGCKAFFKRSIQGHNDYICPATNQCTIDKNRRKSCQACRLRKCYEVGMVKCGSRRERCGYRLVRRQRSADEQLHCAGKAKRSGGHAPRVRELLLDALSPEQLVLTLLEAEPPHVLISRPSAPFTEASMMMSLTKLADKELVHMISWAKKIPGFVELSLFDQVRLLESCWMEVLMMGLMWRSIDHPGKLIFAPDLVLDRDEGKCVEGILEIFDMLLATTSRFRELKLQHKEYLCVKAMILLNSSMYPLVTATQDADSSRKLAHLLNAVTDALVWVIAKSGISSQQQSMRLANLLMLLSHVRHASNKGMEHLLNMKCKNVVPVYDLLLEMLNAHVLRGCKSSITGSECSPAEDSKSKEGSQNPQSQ

FC1(F)C(F)(F)C(F)(F)C2(F)C(F)(F)C(F)(F)C(F)(F)C(F)(F)C2(F)C1(F)F (configuration not stated)
inactive: outcome [1] | Potency [2] | Potency [3] | outcome [4] | Potency [5] | outcome [6] | Potency [7] | Potency [8] | outcome [9] | Potency [10] | outcome [11] | outcome [12] | Potency [13] | Potency [14] | Potency [15] | outcome [16] | Potency [17] | Potency [18]

CC(=O)Nc1ccc(S(N)(=O)=O)cc1
inactive: outcome [1] | Potency [2] | Potency [3] | outcome [4] | Potency [19] | outcome [6] | Potency [7] | Potency [8] | outcome [9] | Potency [10] | outcome [11] | outcome [12] | Potency [13] | Potency [14] | Potency [15] | Potency [20] | outcome [16] | Potency [17] | Potency [18]

N=C(N)c1ccc(OCCCOc2ccc(C(=N)N)cc2)cc1
inactive: outcome [1] | Potency [2] | outcome [4] | PLD induction [5] -2.77% [at 0.306 µM] | Potency [19] | outcome [6] | Potency [7] | Potency [8] | outcome [9] | Potency [10] | outcome [11] | outcome [12] | Potency [13] | Potency [14] | Potency [15] | Potency [20] | outcome [16] | Potency [17] | Potency [18]

COc1ccccc1OCC(O)CN1CCN(CC(=O)Nc2c(C)cccc2C)CC1 (configuration not stated)
inactive: outcome [1] | Potency [2] | outcome [4] | Potency [5] | Potency [19] | outcome [6] | Potency [7] | Potency [8] | outcome [9] | Potency [10] | outcome [11] | outcome [12] | Potency [13] | Potency [14] | Potency [15] | outcome [16] | Potency [17] | Potency [18]

O=C(c1ccccc1)C1CCCCC1
inactive: outcome [1] | Potency [2] | Potency [3] | outcome [4] | Potency [19] | outcome [6] | Potency [7] | Potency [8] | outcome [9] | Potency [10] | Potency [13] | Potency [14] | Potency [15] | outcome [16] | Potency [17] | Potency [18]

O=C1NC(=O)[C@@]2(CCOc3ccc(F)cc32)N1
inactive: outcome [1] | Potency [2] | outcome [4] | Potency [5] | Potency [19] | outcome [6] | Potency [7] | Potency [8] | outcome [9] | Potency [10] | outcome [11] | outcome [12] | Potency [13] | Potency [14] | Potency [15] | Potency [17] | Potency [18]

CC(C)(CC(=O)O)C(=O)O
inactive: outcome [1] | Potency [2] | Potency [3] | outcome [4] | Potency [19] | outcome [6] | Potency [7] | Potency [8] | outcome [9] | Potency [10] | outcome [11] | outcome [12] | Potency [13] | Potency [14] | Potency [15] | outcome [16] | Potency [17] | Potency [18]

CCCCC(CC)COC(=O)c1ccccc1O (configuration not stated)
inactive: outcome [1] | Potency [2] | outcome [4] | Potency [5] | Potency [19] | outcome [6] | Potency [7] | Potency [8] | outcome [9] | Potency [10] | outcome [11] | outcome [12] | Potency [13] | Potency [14] | Potency [15] | outcome [16] | Potency [18]
